Pf growth 96h – P. falciparum growth inhibition at 96 hour, primary screen for plastid delayed-death inhibitors; P. falciparum luciferase reporter growth, 96 h; Potency, µM (highest dose often 28.7 µM), inactives show at the top dose activity change, negative = inhibition, usual class: inhibitors; 320,000 tested, 6.9% active; AID 504834; active = well fitted inhibition curve with a large enough effect; inconclusive = small, poorly fitted or top-dose-only effect, or another doubt; inactive = no such curve, though single readings can be large or run the other way; note: % is set by controls: 0 for no effect and ±100 for the full control effect
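P. falciparum expressing integrated firefly luciferase grown in erythrocytes (2% hematocrit, 0.05% parasitemia final) with compounds for 96 hours at 37 C, 5% CO2. Growth inhibition read as loss of luminescence after adding luciferase detection reagent.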
NS1 function inh – inhibitors of influenza NS1 protein function; Potency, µM (series often up to 46.1 µM), for inactives: at the highest dose activity, positive = more growth; 270,000 tested, 0.4% active; note: actives are rising curves; nearly all actives have a fitted effect of over 50% in size
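Compounds were scored for reversing the slow growth caused by influenza A NS1 in S. cerevisiae, measured by optical density at 600 nm. Assay medium contained 2% galactose at pH 6.0; NS1-free yeast of the same strain were the positive control.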
Pf growth 48h – P. falciparum growth inhibition at 48 hours (one generation); P. falciparum luciferase growth in erythrocytes, 48 h; Potency, µM (series often up to 28.7 µM), for inactives: at the top dose activity change, negative = inhibition, actives largely listed as inhibitors; 310,000 tested, 5.9% active; active = well fitted inhibition curve with a large enough effect; inconclusive = small, poorly fitted or top-dose-only effect, or another doubt; inactive = no such curve, though single readings can be large or run the other way; note: % is set by controls: 0 for no effect and ±100 for the full control effect
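A one-generation exposure of luciferase-tagged malaria parasites in RPMI 1640/Albumax erythrocyte culture, 37 C and 5% CO2. Inhibition is inferred from decreased luminescence after adding detection reagent.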
SARS PLP yeast – inhibitors of SARS-CoV papain-like protease in yeast | S. cerevisiae expressing SARS-CoV PLpro, growth rescue | Potency, µM (doses to about 32.9 µM), inactives show top-dose activity, positive = growth rescue, hits mostly activators | 330,000 tested, 0.19% active; note: 0% is about no effect; nearly all actives have a fitted effect of over 55% in size
The depositor's hits bear a star; u = inconclusive; x = no result shown; [ ] = dose if it differs, or a comment. Compounds with a hit are over-represented: about 10% of the library has one in this group of screens. Unless noted, calls come from the whole dose curve. Potency is the fitted concentration of half-maximal effect.

SMILES | Pf growth 96h | NS1 function inh | Pf growth 48h | SARS PLP yeast
COc1ccc(Cn2c(-c3ccco3)nc3c(c(=O)c4ccccc4n3C)c2=O)cc1 | -2% | -3% | 11% | -2%
CC(C(N)=O)N1C(=O)c2cccc3cccc1c23 (configuration not stated) | x | 11% | 2% | -3%
Cc1ccc(CN2CCN(CC(=O)N3CCc4ccccc4C3)C2=O)cc1 | 17µM* | -1% | -6% | 9%
O=C(COC(=O)COc1ccc(Cl)cc1Br)NC1CC1 | x | x | x | -5%
COc1ccc(CCN2C(=S)N(C)C(=O)C2CC(=O)Nc2ccc(F)cc2)cc1 (configuration not stated) | 13µM* | 3% | u | -1%
COc1cccc(NC(=O)c2nn(C)c(C(=O)Nc3cccc(OC)c3)c2[N+](=O)[O-])c1 | 6.6µM* | -12% | 33% | 0%
COc1cc(CNCCc2ccc(S(N)(=O)=O)cc2)ccc1OCc1ccc(Cl)cc1 | 6.6µM* | 2% | 8.3µM* | -8%
CC[n+]1ccccc1/C=C/c1ccc(N(C)C)cc1 | -16% | x | 2.9µM* | 1%
NC1=NC(=O)/C(=C\c2cccnc2)S1 | 9.3µM* | x | 8% | -4%
CCCCNC(=S)N1CCn2cccc2C1c1ccccc1 (configuration not stated) | u | x | 4.7µM* | -5%
Cc1cc(Cl)ccc1N(CC(=O)NCc1ccccc1)S(C)(=O)=O | 0% | 1% | 0% | 8%
Cc1ccc(CC(=O)NNC(=O)c2ccncc2)cc1C | 18% | x | u | -3%
O=C(/C=C/c1ccco1)N1CCN(S(=O)(=O)c2ccccc2)CC1 | x | x | x | -1%
CCN(c1ccccc1)S(=O)(=O)c1ccc(OC)c(NC(=O)CCc2nc3ccccc3c(=O)[nH]2)c1 | u | x | u | 5%
CSCCC(NC(=O)c1ccco1)C(=O)NCC(c1ccco1)N1CCCCC1 (configuration not stated) | u | x | -29% | 2%
Brc1ccc(-c2ccc(/C=N/Nc3nncc(-c4ccccc4)n3)o2)cc1 | -2% | 5% | x | 1%
Cn1c(=O)c2c(nc(SCC(=O)Nc3ccccc3)n2C)n(C)c1=O | 32% | 6% | -14% | -2%
CCCN1Cc2cccc(C(=O)NC(CC(=O)OCC)c3ccc(OC(C)C)cc3)c2C1=O (configuration not stated) | -16% | x | 13µM* | -4%
CCOc1ccc(NC(=O)CSc2nnc(C3CC3)n2C)cc1 | 2.1µM* | 4% | -3% | -2%
Cc1ccc(Nc2nc(OC(C(F)(F)F)C(F)(F)F)nc(N3CCOCC3)n2)cc1 | u | -1% | u | 0%
CCC1CCCCN1CCCNC(=O)c1ccc(CS(=O)(=O)c2ccc(Br)cc2)o1 (configuration not stated) | u | 1% | -10% | u
CCCCCCCCNc1ncnc2ccccc12 | 5.2µM* | -153% | x | -27%
CCOC(=O)C1CCN(c2nc3c(C)cccn3c(=O)c2/C=C(\C#N)S(=O)(=O)c2ccccc2)CC1 | u | 21% | 9.3µM* | 0%
O=[N+]([O-])c1ccc(/C=N/n2c(CO)nc3ccccc32)s1 | u | -2% | 4.7µM* | -10%
CC[n+]1c(/C=C/N(C)c2ccccc2)oc2ccc(F)cc21 | u | 3% | 2.9µM* | -5%
SMILES | Pf growth 96h | NS1 function inh | Pf growth 48h | SARS PLP yeast
O=C(CN1C(=O)COc2ccccc21)N1CCc2ccccc2C1 | 10µM* | -1% | 1% | 11%
CCOC(=O)C1CCCN(C2=NC(=O)/C(=C/c3ccc(OC)cc3OC)S2)C1 (configuration not stated) | 17% | -32% | 6.6µM* | -4%
O=C(C1CCCN(S(=O)(=O)c2ccc(F)cc2)C1)N1CCCCC1 (configuration not stated) | u | 17% | -22% | 6%
Cc1ccc(NC(=O)Nc2nc(-c3ccc(C)s3)cs2)cc1 | 15µM* | 12% | -11% | 1%
CCOc1ccc(-c2c(C(=O)N/N=C/c3cccc(Br)c3)nnn2-c2nonc2N)cc1 | 2.9µM* | 9% | u | -3%
COc1ccc(N(CC(=O)Nc2ccc(S(=O)(=O)N3CCOCC3)cc2)S(=O)(=O)c2ccc(F)cc2)cc1 | -1% | 18% | 13µM* | -1%
Cc1ccc(NC2=C(Cl)C(=O)OC2OC(C)C)cc1 (configuration not stated) | 13µM* | x | 2% | -8%
O=C(NCc1ccc(OC(F)(F)F)cc1)C1CC(c2c(Cl)cccc2Cl)=NO1 (configuration not stated) | 36% | 1% | 1.3µM* | -2%
COc1ccc(C(=O)Nc2ccc(Br)cc2F)cc1S(=O)(=O)N1CCCC1 | 10µM* | x | u | -4%
COc1ccccc1Nc1nc(NCCO)c2ccccc2n1 | u | -6% | u | -2%
COc1ccc(NC(=O)CSc2nnc(Cn3cnc4ccccc43)o2)cc1 | -33% | x | u | 0%
Cc1c(C(c2ccccc2Br)c2c(C)n(C)n(-c3ccccc3)c2=O)c(=O)n(-c2ccccc2)n1C | u | -6% | -19% | 0%
CC(C)CCN1CCN(Cc2cccn2-c2ccc(Cl)cn2)CC1CCO (configuration not stated) | 0% | -3% | 9.3µM* | 1%
COc1ccc(C(=O)N2CCCC(CCC(=O)N3CCN(c4ccccn4)CC3)C2)cc1 (configuration not stated) | -10% | -11% | u | -2%
COc1ccc(CCNC(=O)c2coc(=O)c(Br)c2)cc1 | 0% | 2% | 5% | 1%
CCc1ccc(NC(=O)COC(=O)Cn2cnc3ccccc32)cc1 | 42% | x | -1% | 1%
C=CCc1cccc(CNc2nc3ccccc3n2CCC)c1O | x | -43% | 12µM* | 0%
OCCC1CN(Cc2cccc3nonc23)CCN1C1CCCCC1 (configuration not stated) | 15µM* | -3% | -2% | 1%
CCCCOc1ccc(NC2=NC3(CCCCC3)N=C(N)N2)cc1 | 8% | -2% | 0.66µM* | 3%
COc1ccc(S(=O)(=O)N(C)C[C@H]2Oc3ccc(NC(=O)Nc4ccc5c(c4)OCO5)cc3C(=O)N([C@H](C)CO)C[C@@H]2C)cc1 | x | x | x | 6%
CCn1c(COc2ccc3c(c2)CCCC3)nnc1SCC(=O)Nc1ccc(C(=O)OC)cc1 | 9.3µM* | -2% | -19% | 9%
CN(C)S(=O)(=O)c1ccc2c(c1)nc(CCC(=O)Nc1ccc3c(c1)OCO3)n2C | u | 23% | u | -13%
CCN1CCN(S(=O)(=O)c2cc(OCC(=O)NC3CCCCC3)c(C)cc2Cl)CC1 | 2% | -3% | 2.1µM* | 0%
COc1cccc(-c2nc(NCc3cccnc3)c3ccccc3n2)c1O | u | 0% | 12µM* | 1%
C(=N\Nc1nc2ccccc2[nH]1)/c1ccccc1 | -22% | -2% | u | -1%
N#CCCN(Cc1cccnc1)C(=S)Nc1ccccc1Cl | -19% | x | 4% | 0%
COCCN1CCn2c(nc3cc(NC(C)=O)ccc32)C1 | 32% | 9% | 5% | 0%
CCOC(=O)c1nn(-c2ccccc2)c(=O)cc1OCC(=O)Nc1ccccc1OCC | 10% | x | 4% | 3%

Source: PubChem
